Data as given in PubChem BioAssay (NCATS).
Results filed as inconclusive are left out. Activity calls are given as the source filed them. Unless noted, calls follow the shape of the dose curve; as a rule, active = well fitted curve in the direction sought with a large enough effect; inconclusive = small, poorly fitted or top-dose-only effect, or another doubt; inactive = no such curve, though single readings can be large; an effect the other way counts as inactive or inconclusive.

Assays:
[1] = Cell Viability - BJ (AID 421; calls by dose curve;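 also: potency is read from the fitted curve at half-maximal effect; cells exposed to compound for 40 hours at 37 °C before readout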); conditions: BJ fibroblast viability, qHTS
Outline: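 Normal human BJ foreskin fibroblasts, 1500/well in complete medium, treated 40 hr at 37 °C. Cellular ATP by CellTiter-Glo luminescence; normalized to DMSO and 100 uM tamoxifen, AC50 from Hill fit.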

[2] = Cell Viability - Jurkat (AID 426;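 active = dose-dependent loss of cell ATP signal giving a full or clear fitted curve, ranked by lower potency value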; also: potency is read from the fitted curve at half-maximal effect); conditions: qHTS
Outline: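 Jurkat (Clone E6-1) cells, 5000/well in complete medium, exposed to compounds for 40 hr at 37C; intracellular ATP measured by CellTiter-Glo luminescence after 20 min at room temperature. AC50 from Hill fits.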

[3] = Cell Viability - Hek293 (AID 427;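 active = compounds whose dose-response curve shows a full or clear partial loss of cell viability, called from curve shape rather than a numeric limit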;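 also: potency is read from the fitted curve at half-maximal effect; cells exposed to compound for 40 hours at 37 °C before reading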); conditions: qHTS
Outline: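 HEK293 cells in complete medium were exposed to compound for 40 hr at 37 °C, then cellular ATP was read by CellTiter-Glo luminescence. Data were normalized to DMSO (basal) and 100 uM tamoxifen (100% inhibition), and AC50 came from Hill fits.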

[4] = Cell Viability - HepG2 (AID 433; calls by dose curve;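 also: potency is read from the fitted curve at half-maximal effect; potency for ATP loss meaning cytotoxicity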); conditions: qHTS
Outline: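 ATP luminescence (CellTiter-Glo) after 40 h compound exposure, 37 °C, HepG2, 1500 cells/well, complete medium. Normalized: DMSO = basal, 100 uM tamoxifen = 100% inhibition. AC50 via standard Hill equation.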

[5] = Cell Viability - MRC5 (AID 434; calls by dose curve;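 also: potency is read from the fitted curve at half-maximal effect; potency reflects cytotoxicity seen as loss of intracellular ATP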); conditions: MRC5 lung fibroblast viability, qHTS
Outline: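 qHTS cytotoxicity in human lung fibroblast MRC5 cells; 40 hr treatment, 37 °C; cellular ATP by luciferase luminescence; DMSO = 0%, 100 uM tamoxifen = 100% inhibition; Hill-fit AC50.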

[6] = Cell Viability - SK-N-SH (AID 435; calls by dose curve; also: potency is read from the fitted curve at half-maximal effect); conditions: SK-N-SH neuroblastoma cell viability qHTS
Outline: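 CellTiter-Glo ATP luminescence, 20 min RT read; cells pre-plated 5 hr, compound 40 hr at 37 °C, 1500 cells/well, complete medium. Normalized DMSO = 0, 100 uM tamoxifen = 100% inhibition; Hill-fit AC50.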

[7] = target: Mitogen-activated protein kinase 10 (Mus musculus) (UniProt Q61831); experiment: JNK3 AlphaScreen Assay (AID 530; active = well fitted curve in either direction with a large enough effect, not every such curve was filed as active;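 also: kinase came from lysate of stimulated human HepG2 cells; signal reports phosphorylation of biotinylated GST-cJun 1-79 at Ser73 with 10 µM ATP; % is scaled to controls: 0 for no effect and ±100 for the full control effect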); conditions: JNK3 lysate, c-Jun phosphorylation; series mostly up to 57.1 µM
Outline: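 Compound titrations were preincubated 15 minutes at room temperature with substrate, antibody and pre-activated JNK3-containing HepG2 lysate. Reactions were started with 10 uM ATP and stopped with EDTA-containing bead buffer for AlphaScreen detection.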

[8] = Cell Viability - N2a (AID 540); conditions: N2a mouse neuroblastoma cell viability; activity change, negative = cytotoxicity: at 92.2 µM (top of the series);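 also: plate controls were DMSO alone for no effect and tamoxifen control for full effect; nearly all actives have a fitted effect of over 45% in size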
Outline: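 Mouse neuroblastoma N2a cells, 1500/well, exposed to compounds 40 h at 37 °C in complete medium. Viability measured as cellular ATP by CellTiter-Glo luminescence; AC50 from Hill fits of concentration-response.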

[9] = Cell Viability - NIH 3T3 (AID 541); conditions: NIH 3T3 cell viability, qHTS; activity change, negative = cytotoxicity: at 92.2 µM (top of the series);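 also: plate controls were DMSO alone for no effect and tamoxifen positive control for full effect; nearly all actives have a fitted effect of over 25% in size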
Outline: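 Mouse NIH 3T3 fibroblasts, 1000 cells/well, rested 5 hr at 37 °C, then exposed to compound for 40 hr at 37 °C in complete medium. Viability read as intracellular ATP by CellTiter-Glo luminescence; AC50 from Hill-equation fits of concentration-response data.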

[10] = Cell Viability - HUV-EC-C (AID 542); conditions: HUV-EC-C endothelial cell viability, qHTS; series mostly up to 92.2 µM; also: % is scaled to controls: 0 for no effect and ±100 for the full control effect; nearly all actives have a fitted effect of over 35% in size
Outline: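 HUV-EC-C human vascular endothelial cells, 1000/well, exposed to compound for 40 hr at 37 °C in complete medium. Intracellular ATP was read by CellTiter-Glo luminescence. AC50 came from Hill-equation fits of concentration-response data.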

[11] = Cell Viability - H-4-II-E (AID 543); conditions: H-4-II-E rat hepatoma viability; series mostly up to 92.2 µM; also: % is scaled to controls: 0 for no effect and ±100 for the full control effect; nearly all actives have a fitted effect of over 35% in size
Outline: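 Rat hepatoma H-4-II-E cells, 1500 per well, treated 40 h at 37 °C in complete medium. Cellular ATP read by CellTiter-Glo luminescence; AC50 from Hill fits of concentration-response.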

[12] = Cell Viability - SH-SY5Y (AID 544); conditions: SH-SY5Y neuroblastoma cell viability; viability change, negative = cytotoxic: at 92.2 µM (top of the series); also: nearly all actives have a fitted effect of over 55% in size
Outline: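 SH-SY5Y human neuroblastoma cells (1500/well) incubated 5 h, then compound-treated 40 h at 37 °C in complete medium. Viability read as intracellular ATP by CellTiter-Glo luminescence after 20 min; AC50 from Hill-equation fits of qHTS concentration-response.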

[13] = Cell Viability - Renal Proximal Tubule (AID 545); conditions: renal proximal tubule cells viability, primary cells of rat origin; series mostly up to 91.7 µM; also: nearly all actives have a fitted effect of over 40% in size
Outline: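 Rat kidney proximal tubule cells, freshly isolated; 1000 cells/well, 5 hr settle, compound 40 hr 37 °C. CellTiter-Glo 20 min RT, luminescence read. AC50 by standard Hill fit.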

[14] = Cell Viability - Mesenchymal (AID 546); conditions: mesenchymal cells viability, qHTS; series mostly up to 91.7 µM;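 also: cells exposed to compound for 40 hours before reading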
Outline: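 AC50 values reflect the drop in intracellular ATP in a human kidney mesenchymal line derived from normal glomeruli. Treatment lasts 40 hr at 37 °C in complete medium, and the signal comes from CellTiter-Glo luminescence.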

[15] = Cellular Toxicity (caspase-3) HepG2 (AID 654); conditions: HepG2 caspase-3 activation, luminescence; series mostly up to 92.2 µM;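 also: cells exposed to compound for 16 hours before reading; 0% = DMSO alone and 100% = caspase signal from 100 µM tamoxifen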
Outline: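 HepG2 cells (1500/well) were treated 16 h at 37 °C in complete medium, then caspase 3/7 activity was read by Caspase-Glo luminescence. Data were normalized to DMSO and 100 uM tamoxifen; AC50 came from Hill-equation fits of qHTS concentration-response.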

[16] = Cellular Toxicity (caspase-3) Jurkat (AID 655); conditions: Jurkat caspase-3 activation, luminescence; caspase-3 activation: at 92.2 µM (top of the series), DMSO = 0%, tamoxifen = 100%;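 also: cells exposed to compound for 16 h at 37 °C before reading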
Outline: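 Luminescent caspase-3/7 readout (aminoluciferin substrate cleavage) in human T-cell leukemia Jurkat cells after 16 hr compound exposure. Concentration-response normalized to DMSO and 100 uM tamoxifen; AC50 by standard Hill equation.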

[17] = Cellular Toxicity (caspase-3) HUV-EC-C (AID 656); conditions: HUV-EC-C cells, caspase-3 activation (apoptosis), vehicle = 0, 100 µM tamoxifen = 100%; series mostly up to 92.2 µM
Outline: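 Luminescent caspase-3/7 activation (aminoluciferin substrate cleavage) in HUV-EC-C cells after 16 hr compound exposure, 37°C. Signal normalized to DMSO basal and 100 uM tamoxifen as 100%; AC50 from concentration-response fitted with the Hill equation.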

[18] = Cellular Toxicity (caspase-3) SHSY5Y (AID 657); conditions: SH-SY5Y caspase-3 activation, DMSO zero, 10 µM staurosporine = 100%; series mostly up to 91.7 µM;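 also: cells exposed to compound for 16 hours at 37 °C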
Outline: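 Luminescent caspase-3/7 readout (aminoluciferin release) in SH-SY5Y cells after 16 h compound exposure in complete medium. Activity scaled between DMSO basal and 10 uM staurosporine as 100%; concentration-response fitted to Hill equation for AC50.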

[19] = Cellular Toxicity (caspase-3) BJ (AID 658); conditions: BJ fibroblasts, luminescence, normalized: DMSO 0%, staurosporine 100%; series mostly up to 91.7 µM;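 also: cells exposed to compound for 16 hours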
Outline: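 Readout: Caspase-Glo 3/7 luminescence increase in BJ cells after 16 hr treatment at 37 °C. Staurosporine and tamoxifen served as positive controls; AC50 values came from Hill modelling of data normalized to DMSO and 10 uM staurosporine.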

[20] = Cellular Toxicity (caspase-3) MRC-5 (AID 659); conditions: MRC-5 cells, luminescence, normalized: DMSO 0%, 10 µM staurosporine 100%; series mostly up to 91.7 µM;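 also: cells exposed to compound for 16 h at 37 °C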
Outline: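 Concentration-dependent caspase 3/7 activation is measured in human normal lung fibroblasts (MRC-5) following 16-hour treatment. AC50 values come from standard Hill-equation modeling of luminescence normalized to DMSO and 10 uM staurosporine.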

Nc1cccc(O)c1
inactive: Potency [1] > 92 µM | Potency [2] > 92 µM | Potency [3] > 92 µM | Potency [4] > 92 µM | Potency [5] > 92 µM | Potency [6] > 92 µM | outcome [7] | activity change, negative = cytotoxicity [8] 4.14% | Potency [9] | Potency [10] | Potency [11] | Potency [12] | Potency [13] | Potency [14] | Potency [15] | caspase-3 activation [16] 0.69% | outcome [17] | outcome [18] | outcome [19] | outcome [20]

CC(C)C(C)C
inactive: Potency [1] > 92 µM | Potency [2] > 92 µM | Potency [3] > 92 µM | Potency [4] > 92 µM | Potency [5] > 92 µM | Potency [6] > 92 µM | outcome [7] | activity change, negative = cytotoxicity [8] 5.14% | Potency [9] | Potency [10] | Potency [11] | Potency [12] | Potency [13] | Potency [14] | Potency [15] | caspase-3 activation [16] -0.000823% | outcome [17] | outcome [18] | outcome [19] | outcome [20]

CCCCCCCN
inactive: Potency [1] > 92 µM | Potency [2] > 92 µM | Potency [3] > 92 µM | Potency [4] > 92 µM | Potency [5] > 92 µM | Potency [6] > 92 µM | outcome [7] | activity change, negative = cytotoxicity [8] -10.2% | Potency [9] | Potency [10] | Potency [11] | Potency [12] | Potency [13] | Potency [14] | Potency [15] | caspase-3 activation [16] -1.01% | outcome [17] | outcome [18] | outcome [19] | outcome [20]

CCCC=O
inactive: Potency [1] > 92 µM | Potency [2] > 92 µM | Potency [3] > 92 µM | Potency [4] > 92 µM | Potency [5] > 92 µM | Potency [6] > 92 µM | outcome [7] | activity change, negative = cytotoxicity [8] -20.1% | Potency [9] | Potency [10] | Potency [11] | Potency [12] | Potency [13] | Potency [14] | Potency [15] | caspase-3 activation [16] -0.873% | outcome [17] | outcome [18] | outcome [19] | outcome [20]

Nc1nc(CC(=O)O)cs1
inactive: Potency [1] > 92 µM | Potency [2] > 92 µM | Potency [3] > 92 µM | Potency [4] > 92 µM | Potency [5] > 92 µM | Potency [6] > 92 µM | outcome [7] | activity change, negative = cytotoxicity [8] 6.3% | Potency [9] | Potency [10] | Potency [11] | Potency [12] | Potency [13] | Potency [14] | Potency [15] | caspase-3 activation [16] 0.779% | outcome [17] | outcome [18] | outcome [19]

C=C(C)C(=O)OCCCCCCCCCC
inactive: Potency [1] > 92 µM | Potency [2] > 92 µM | Potency [3] > 92 µM | Potency [4] > 92 µM | Potency [5] > 92 µM | Potency [6] > 92 µM | outcome [7] | activity change, negative = cytotoxicity [8] 3.17% | Potency [9] | Potency [10] | Potency [11] | Potency [12] | Potency [13] | Potency [14] | Potency [15] | caspase-3 activation [16] -0.118% | outcome [17] | outcome [18] | outcome [19] | outcome [20]

CCCCCCCCCCCCC1CO1 (centres undefined)
inactive: Potency [1] > 92 µM | Potency [2] > 92 µM | Potency [3] > 92 µM | Potency [4] > 92 µM | Potency [5] > 92 µM | Potency [6] > 92 µM | outcome [7] | activity change, negative = cytotoxicity [8] 6.57% | Potency [9] | Potency [10] | Potency [11] | Potency [12] | Potency [13] | Potency [14] | Potency [15] | caspase-3 activation [16] -0.853% | outcome [17] | outcome [18] | outcome [19] | outcome [20]

CC(C)(C)OC=O
inactive: Potency [1] > 92 µM | Potency [2] > 92 µM | Potency [3] > 92 µM | Potency [4] > 92 µM | Potency [5] > 92 µM | Potency [6] > 92 µM | outcome [7] | activity change, negative = cytotoxicity [8] -8.52% | Potency [9] | Potency [10] | Potency [11] | Potency [12] | Potency [13] | Potency [14] | Potency [15] | caspase-3 activation [16] -1.27% | outcome [17] | outcome [18] | outcome [19] | outcome [20]

C1COC1
inactive: Potency [1] > 92 µM | Potency [2] > 92 µM | Potency [3] > 92 µM | Potency [4] > 92 µM | Potency [5] > 92 µM | Potency [6] > 92 µM | outcome [7] | activity change, negative = cytotoxicity [8] -2.69% | Potency [9] | Potency [10] | Potency [11] | Potency [12] | Potency [13] | Potency [14] | Potency [15] | caspase-3 activation [16] -0.0782% | outcome [17] | outcome [18] | outcome [19] | outcome [20]

CC(C)(O)C(=O)O
inactive: Potency [1] > 92 µM | Potency [2] > 92 µM | Potency [3] > 92 µM | Potency [4] > 92 µM | Potency [5] > 92 µM | Potency [6] > 92 µM | outcome [7] | activity change, negative = cytotoxicity [8] 4.75% | Potency [9] | Potency [10] | Potency [11] | Potency [12] | Potency [13] | Potency [14] | Potency [15] | caspase-3 activation [16] -0.979% | outcome [17] | outcome [18] | outcome [19] | outcome [20]

O=[N+]([O-])c1cc(C(F)(F)F)ccc1Cl
inactive: Potency [1] > 92 µM | Potency [2] > 92 µM | Potency [3] > 92 µM | Potency [4] > 92 µM | Potency [5] > 92 µM | Potency [6] > 92 µM | outcome [7] | activity change, negative = cytotoxicity [8] 4.62% | Potency [9] | Potency [10] | Potency [11] | Potency [12] | Potency [13] | Potency [14] | Potency [15] | caspase-3 activation [16] 0.364% | outcome [17] | outcome [18] | outcome [19] | outcome [20]
